# Activity calls are given as the source filed them. The calls were made as follows: active = hit-call score of the fitted dose curve at least 0.9, where 1 is the maximum; inactive = score below 0.9.
# Assay: CCTE_Shafer_MEA_acute_spike_number: CCTE's Neural Acute Assay for Total Number of Spikes, Shafer Lab (AID 2284008);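 as to AC50: curve fitted for decrease in spike count so AC50 reflects inhibitors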
# Experimental: CCTE_Shafer_MEA_acute assay is conducted using Axion Biosystems 48 well microelectrode array (MEA) plates and Maestro recording system. Each well of the MEA plate contains a grid of 16 microelectrodes embedded in the culture surface. Electrically active cells, such as neurons, can be cultured over the electrodes, and electrical activity in these cells can be recorded extracellularly. The spontaneous firing of neurons is captured from each electrode on a microsecond timescale providing both temporally and spatially precise data. […] The CCTE_Shafer_MEA_acute assay uses primary cultures of rat cortical neurons. As these cultures mature over time, neural networks develop functional activity and form cohesive networks in which electrical activity can be highly coordinated. Baseline 40-minute recordings are made on days post-plating 13 or 15, followed by a secondary 40-minute recording after chemical exposure.CCTE_Shafer_MEA_acute_spike_number is a component of the CCTE_Shafer_MEA_acute assay. It measures the total number of spikes (action potential firings) in a 40-minute recording in a microelectrode array (MEA) using Axion Biosystems Maestro 768 channel amplifier with the AxIS adaptive spike detector. The recordings before and after chemical treatment are used to calculate a percent change in the spike number in each well. Data from the assay component CCTE_Shafer_MEA_acute_spike_number was analyzed into 1 assay endpoint. This assay endpoint, CCTE_Shafer_MEA_acute_spike_number, was analyzed in the negative analysis fitting direction relative to DMSO as the negative control and baseline of activity. Using a type of functional reporter, gain or loss-of-signal activity can be used to understand electrical activity.
# Spontaneous activity in the cortical cultures was recorded using an Axion Biosystems Maestro 768 channel amplifier and Axion Integrated Studios (AxIS) v1.8 (or later) software. The amplifier recorded from all channels simultaneously (gain = 1200 x; sampling rate = 12.5 kHz/channel): raw signals were filtered with a Butterworth band-pass filter (300-5000 Hz), which filters out slower local field potentials leaving only fast potentials, i.e., "spikes", arising from extracellular currents associated with action potentials (Pine 2006; Wheeler and Nam 2011). On-line spike detection of filtered signals was conducted with the AxIS adaptive spike detector, using a threshold of 8x the root mean squared (rms) noise on each channel. Any electrodes with rms noise levels greater than 5 uV were grounded (e.g., no data were recorded). Once grounded, an electrode was grounded for the duration of the experiment. All recordings were conducted at 37 C. Wells were deemed usable if on the day of the exposure >/= 10 electrodes were active (defined as >/= 5 spikes/min). On DIV 13 or 15, a minimum of three wells from one cortical culture preparation were treated with each compound (0.03-40 uM). Prior to recording baseline activity, each mwMEA plate was placed in the Maestro at 37 C and allowed to sit for 20 min while firing rates stabilized. Baseline activity (40 min) was recorded before the addition of each compound. An additional 40 min of spontaneous activity was recorded in the presence of each compound. Changes in network parameters relative to baseline were assessed following compound treatment.
SMILES,AC50,outcome
CN(C)Cc1cc(C(C)(C)C)c(O)c(C(C)(C)C)c1,2.98 µM (active),
CN(C)CCC(c1ccc(Cl)cc1)c1ccccn1 (stereo not given),,inactive
C1CN(CCOCCN2CCOCC2)CCO1,,inactive
CN(C)C(=O)C(CCN1CCC(O)(c2ccc(Cl)cc2)CC1)(c1ccccc1)c1ccccc1,0.291 µM (active),
COc1ccc(C(=O)c2ccccc2O)c(O)c1,0.0215 µM (active),
Cc1c(C(N)=O)cc([N+](=O)[O-])cc1[N+](=O)[O-],0.003 µM (active),
O=[N+]([O-])c1cc(S(=O)(=O)Nc2ccccc2)ccc1Nc1ccccc1,2.98 µM (active),
CC(C)C1OCCN1CCOC(=O)NCCCCCCNC(=O)OCCN1CCOC1C(C)C (stereo not given),0.0163 µM (active),
COc1ccccc1Oc1c(NS(=O)(=O)c2ccc(C(C)(C)C)cc2)nc(-c2ncccn2)nc1OCCO,,inactive
CC1(C)S[C@@H]2[C@H](NC(=O)[C@H](N)c3ccccc3)C(=O)N2[C@H]1C(=O)O,,inactive
COc1cc(CNC(=O)CCCC/C=C/C(C)C)ccc1O,,inactive
CC[N+](CC)(CC(=O)Nc1c(C)cccc1C)Cc1ccccc1 (tested in a mixture with another compound),0.256 µM (active),
CCC[Si](OC(C)=O)(OC(C)=O)OC(C)=O,0.0721 µM (active),
CNCCC(Oc1ccc(C(F)(F)F)cc1)c1ccccc1 (stereo not given),0.877 µM (active),
NC(N)=Nc1nc(CSCCC(N)=NS(N)(=O)=O)cs1,,inactive
